Paper PMC4336329 (PLoS ONE, 2015)
Out of some 310,000 compounds screened, about 14,000 (4.5%) showed an effect of 50% or more. Effects have a minus sign here. Many of the other results were omitted from the sample, so strong results are more common in it than they were.

target: human ether-à-go-go-related gene (hERG) potassium channel (human, UniProt Q12809); experiment: primary screen, population patch clamp on CHO cells stably expressing hERG; higher = less effect of the substance
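Further: peak tail current of the secondary pulse compared with the same well before compound.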

Sequence of human ether-à-go-go-related gene (hERG) potassium channel (Q12809 whole entry, looked up): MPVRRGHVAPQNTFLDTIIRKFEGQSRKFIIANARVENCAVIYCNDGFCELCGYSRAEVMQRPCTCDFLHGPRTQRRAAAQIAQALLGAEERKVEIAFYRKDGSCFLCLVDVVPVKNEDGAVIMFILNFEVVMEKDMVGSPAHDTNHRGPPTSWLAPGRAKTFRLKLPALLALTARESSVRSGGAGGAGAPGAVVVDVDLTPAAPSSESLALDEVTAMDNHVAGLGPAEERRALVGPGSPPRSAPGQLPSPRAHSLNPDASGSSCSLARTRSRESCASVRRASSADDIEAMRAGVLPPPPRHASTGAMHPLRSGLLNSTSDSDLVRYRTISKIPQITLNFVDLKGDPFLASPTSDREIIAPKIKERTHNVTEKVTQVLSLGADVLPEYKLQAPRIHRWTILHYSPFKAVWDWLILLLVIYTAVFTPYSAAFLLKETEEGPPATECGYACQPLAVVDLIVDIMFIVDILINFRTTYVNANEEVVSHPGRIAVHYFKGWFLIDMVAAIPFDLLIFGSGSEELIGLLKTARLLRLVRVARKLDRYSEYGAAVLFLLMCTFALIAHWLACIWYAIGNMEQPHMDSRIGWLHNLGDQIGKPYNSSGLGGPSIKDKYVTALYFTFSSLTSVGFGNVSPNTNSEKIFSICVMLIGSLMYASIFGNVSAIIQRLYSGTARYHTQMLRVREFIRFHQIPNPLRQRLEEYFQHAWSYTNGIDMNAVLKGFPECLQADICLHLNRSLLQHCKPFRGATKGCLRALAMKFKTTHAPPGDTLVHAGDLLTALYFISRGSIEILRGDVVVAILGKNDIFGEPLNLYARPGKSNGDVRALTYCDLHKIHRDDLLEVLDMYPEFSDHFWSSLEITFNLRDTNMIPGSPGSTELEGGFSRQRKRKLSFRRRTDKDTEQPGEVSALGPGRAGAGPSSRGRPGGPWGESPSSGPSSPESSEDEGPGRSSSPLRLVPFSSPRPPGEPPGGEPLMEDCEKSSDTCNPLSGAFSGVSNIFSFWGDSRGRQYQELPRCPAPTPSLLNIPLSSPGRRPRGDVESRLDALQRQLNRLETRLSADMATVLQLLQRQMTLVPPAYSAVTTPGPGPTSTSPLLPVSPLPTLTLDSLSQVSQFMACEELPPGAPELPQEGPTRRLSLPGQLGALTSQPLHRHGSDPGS

Compound | hERG current change (%, negative = inhibition) at 10uM [%]
O=C(NCCCc1ccccc1)C1CCC(=O)N(Cc2ccc(Cl)cc2)C1 (stereo not drawn) | -61.3
COc1ccccc1CCN1CCCC(CN(C)C(=O)c2ccc3nc[nH]c3c2)C1 (stereo not drawn) | 12.1
O=C(CN(C(=O)c1csnn1)c1cccc(Cl)c1)NC1CCCC1 | -2.38
CC1(C)C(CO)=CC(=O)C2=C1SCC(=O)N2 | -16.3
Cc1cc(C)cc(NC(=O)CSc2nc3c(c(=O)n2C)SC(C)C3)c1 (stereo not drawn) | 3.64
Cc1cc(-c2nnc(SCC(=O)Nc3cccc(F)c3)n2N)n[nH]1 | 6.38
C=CCc1ccc(OCCCCCN2CCOCC2)c(OC)c1.O=C(O)C(=O)O | -18.1
COc1ccccc1C/C(N)=N/OC(=O)COc1ccc(C)cc1C | 17.4
Cn1c(-c2ccc3c(c2)OCO3)cnc1NC(=O)CCC(=O)NCCc1ccccc1 | -6.98
CC1CN(C(=O)COC(=O)c2ccc(Cl)nc2)CC(C)O1 (stereo not drawn) | 6.41
CC(C)NC(=O)N1CCN(c2ccncc2S(=O)(=O)N2CCCCC2)CC1 | 5.19
Cc1cccc(C)c1OC(=O)Cc1ccccc1[N+](=O)[O-] | -4.62
Oc1c(Br)cc(Br)cc1CN1CCN(Cc2ccccc2)CC1 | -3.14
CCn1nc(C)c(NC(=O)c2ccc(Cl)cc2)c1C | 5.72
O=C(NCCc1ccccc1)c1ccccc1F | 24.5
NC(=O)c1ccc(Oc2cccc3cccnc23)c([N+](=O)[O-])c1 | -13.4
CCOC(=O)C1(CCOc2ccccc2)CCN(Cc2ccc(OC)cc2)CC1 | -75.1
O=C(COc1ccccc1Cl)NCCNC(=O)c1cccnc1 | -3.71
COc1ccc(NC(=O)N2CCC(c3nc4ccccc4[nH]3)CC2)cc1 | 9.26
COc1cccc2c(N/N=C/c3ccccc3)cc(C)nc12 | -9.04
O=C(COC(=O)c1c[nH]c(=O)[nH]c1=O)NCc1ccccc1 | -12.2
Cc1ccc(S(=O)(=O)N2CCN(C3CC(=O)N(CCc4ccccc4)C3=O)CC2)cc1C (stereo not drawn) | -27.7
Cc1ccc(CNC(=O)CCC2CCCN(Cc3cccc4c3OCO4)C2)o1 (stereo not drawn) | -63.2
O=C(Cc1nnc(NC(=O)Nc2ccccc2F)s1)NCc1ccccc1 | 8.98

Compound | hERG current change (%, negative = inhibition) at 10uM [%]
O=C(NNC(=O)c1ccccc1OCc1ccccc1Cl)c1csc(N2CCOCC2)n1 | 31
CC(C)(C)c1ccc(-n2nc(C(N)=O)c(O)cc2=O)cc1 | 12.9
Nc1nc2ccccc2n1CCOc1ccccc1Cl | -3.5
CCC(CO)Nc1nc(CN2CCCCC2)nc2scc(-c3ccccc3)c12 (stereo not drawn) | -68.2
O=C(Nc1cc(=O)[nH]c2nc(-c3ccccc3)nn12)c1ccccc1Cl | 15.3
C=CCc1ccccc1OCC(O)CNC(C)C.Cl (stereo not drawn) | -33.3
COc1cc(/C=N/NC(=O)COc2ccccc2C)ccc1OC(=O)c1cccs1 | -0.671
Cc1ccc(NS(=O)(=O)c2ccc3[nH]c(=O)[nH]c3c2)cc1 | 21
O=C1N(CC(=O)N2CCc3ccccc32)CCN1Cc1ccccc1Cl | -12.1
CCc1c(C)nc2ncnn2c1N1CCCC(C(=O)NCc2cccs2)C1 (stereo not drawn) | -19.1
O=C(CCCN1C(=O)c2ccccc2C1=O)Nc1cccnc1 | -2.46
CC(C(=O)OCC(=O)Nc1cccc(S(=O)(=O)N(C)C)c1)N1C(=O)c2ccccc2C1=O (stereo not drawn) | -82.8
CCc1ccc(CNC(=O)c2ccc(OC3CCN(C(C)=O)CC3)c(OC)c2)nc1 | 8.11
CCCn1cnc2cc(NCc3cccc(OC)c3)ccc21 | -67.2
CCOc1ccc(S(=O)(=O)N2CCC(C(=O)NCCc3ccccc3)CC2)cc1 | 29.1
CCOC(=O)c1cnn(-c2cc(Oc3ccccc3C)ncn2)c1N | 14.4
Cc1ccc2c(C(=O)CN3CCCCC3)c(C)[nH]c2c1 | -11.1
Cc1ccc(C(=O)NCC(=O)OCC(=O)c2ccccc2)s1 | -12.6
O=C(CN1C(=O)NC2(CCc3ccccc32)C1=O)c1ccccc1 (stereo not drawn) | 15.1
O=C(NCc1ccco1)c1ccc([N+](=O)[O-])cc1Cl | -3.96
CC1CCCCN1CC(=O)Nc1ccc(N2CCCCCC2)cc1.O=C(O)C(=O)O (stereo not drawn) | -13.2
CCOc1ccc(N2CC(C(=O)NCCc3ccccc3)CC2=O)cc1 (stereo not drawn) | -29.6
COc1ccc(S(=O)(=O)N2CCN(C3CCCC(C)C3)CC2)cc1.O=C(O)C(=O)O (stereo not drawn) | -16.7
O=C(CN1CCN(S(=O)(=O)c2ccc(Br)cc2)CC1)N/N=C/c1ccco1 | -56.9

Compound | hERG current change (%, negative = inhibition) at 10uM [%]
Cc1cc(OCC(=O)NCc2ccccn2)cc(C)c1Br | -69.4
COC(=O)Nc1nn(-c2ccc(C)cc2)c(=O)c(C#N)c1C | 11.2
O=C(Nc1ccnn1C1CCN(Cc2ccccc2)CC1)C1CCOC1 (stereo not drawn) | 18.8
CCN(CC(=O)NCc1cccs1)C(=O)c1ccc(-c2cccc(C(F)(F)F)c2)o1 | -82.3
Cc1ccc(C)c(S(=O)(=O)N2CCC3(CC2)OCCN3S(=O)(=O)c2cccs2)c1 | 5.64
Cc1ccccc1OCC(O)Cn1c2ccccc2c2ccccc21 (stereo not drawn) | 2.67
O=C(NCc1cccc(Cl)c1)c1ccc(CS(=O)Cc2ccc(Cl)cc2)o1 (stereo not drawn) | -62.1
COC(=O)C(NC(C)=O)(Nc1nc2c(s1)CCCC2)C(F)(F)F (stereo not drawn) | -4.29
CC1CC(c2ccccc2)n2nc(N3C(=O)c4ccccc4C3=O)nc2N1 (stereo not drawn) | 12.4
COc1ccc(CNC(=O)C2CCC(CNS(=O)(=O)c3cccs3)CC2)cc1 (stereo not drawn) | -18.9
CCOc1ccc(NC(=O)CN2CCN(CC(=O)Nc3ccc(F)c(F)c3)CC2)cc1 | -78.3
O=C(c1ccco1)N1CCN(C(c2ccccc2Cl)c2nnnn2Cc2cccs2)CC1 (stereo not drawn) | -56.2
CCOC(=O)C1=C(C)N(CCO)C(=O)NC1c1cccc(O)c1 (stereo not drawn) | 18.8
CCn1c(C)nc2cc(C(=O)OC)ccc21 | 14.3
COc1ccc(-c2cc(C(=O)N3CC4(C)CC3CC(C)(C)C4)no2)cc1OC (stereo not drawn) | -20.1
Cn1cnnc1SCC(=O)c1ccc(O)c(O)c1 | 18.7
COc1ccc(-c2noc(=O)n2Cc2ccccc2Cl)cc1 | -8.73
CN(C(=O)COC(=O)CSc1ccc(C(N)=O)cc1[N+](=O)[O-])C1CCS(=O)(=O)C1 (stereo not drawn) | -11.4
COc1ccc(-n2cnnc2SCC(=O)NC2CCS(=O)(=O)C2)cc1 (stereo not drawn) | 8.52
CN(C)S(=O)(=O)c1cccc(NC(=O)c2cc3ccccc3o2)c1 | -13.7
S=c1[nH]nc(COc2ccccc2)n1/N=C/c1ccc(Cl)cc1 | 22.4
CCCn1c(CN2CCN(C(=O)OCC)CC2)nc2cc([N+](=O)[O-])ccc21 | -64
CCOc1c2ccc(C(=O)NCCCCc3ccccc3)cc2nn1C | -14.5
Cc1ccc(NC(=O)[C@H](Cc2ccccc2)NC(=O)[C@@H]2Cc3ccccc3CN2)c(C)c1 | -5.23

Compound | hERG current change (%, negative = inhibition) at 10uM [%]
CCN(CC(=O)Nc1c(F)cccc1F)C(=O)c1csc2c1CCCC2 | 7.01
O=C(CC1C(=O)NCCN1Cc1ccc(F)cc1)NCCN1CCCc2ccccc21 (stereo not drawn) | -66.1
NC(=O)C1(N2CCCCC2)CCN(CC(=O)Nc2ccccc2-c2ccccc2)CC1 | 14.6
C/C=C\C=C\C(=O)Nc1cccc(C2=NOC3(C2)C[C@@H](C(N)=O)N(C(=O)C(c2ccccc2)c2ccccc2)C3)c1 (stereo partly drawn) | 0.545
COc1ccccc1OCC(=O)Nc1ccc2c(c1)C(=O)N(CC1CCCO1)C2=O (stereo not drawn) | -19.3
O=C(c1ccc(Cl)cc1)N1CCN(S(=O)(=O)/C=C/c2ccccc2)CC1 | -54.8
Cc1ccc(C)c(NC(=S)NNC(=O)c2csc(C)c2C)c1 | 1.72
CCc1ccc(-c2cc3c(=O)n(CC(=O)NCCCN4CCN(Cc5ccccc5)CC4)nc(C)n3n2)cc1 | -22.7
Cc1cc(=O)n2nc(N3CCCC(C(=O)NC4CCCCC4C)C3)sc2n1 (stereo not drawn) | 9.32
C=C1Cn2c(nnc2-c2ccc(Cl)cc2)S1 | -27.4
CCc1ccc(CN2CCSCC2)cc1 | 7.39
NC1=NC[C@@H](Cc2ccc(O)cc2)N1CCCCC1CCCCC1 | -18.6
O=C(Cn1ncc2c3ccccc3n(Cc3ccccc3)c2c1=O)NCCN1CCOCC1 | -57
CCNc1nc(SC(C)C(=O)Nc2ccccc2)nc(N(C)C)n1 (stereo not drawn) | 11.8
Cc1sc2nc(CN3CCOCC3)nc(NCCc3ccccc3)c2c1C | -30
O=C(NCCO)C(=O)NCC1OCCCN1S(=O)(=O)c1cc(F)ccc1F (stereo not drawn) | 13.6
Cc1ccc(SCCN2CCC(NC(=O)OCc3ccccc3)CCC2=O)cc1 (stereo not drawn) | -50.1
O=C(O)C(=O)O.OC(COCc1ccc(Cl)cc1)CN1CC=C(c2ccccc2)CC1 (stereo not drawn) | -77.2
COc1ccc(C(=O)NNC(=O)C(=O)N2CCCCC2)cc1OC | 59.5
COc1ccccc1CNC(=O)c1cnn2c(C(F)F)cc(C)nc12 | -26.4
O=C(NC1CONC1=O)OCC(Cl)(Cl)Cl (stereo not drawn) | 8.91
